The values below come from ChEMBL document CHEMBL5308541, “MAIP: An Open-Source Tool to Enrich High-Throughput Screening Output and Identify Novel, Druglike Molecules with Antimalarial Activity” (ACS Med Chem Lett, 2023).

The structures appear in SMILES notation. In all, about 150,000 compounds went through this assay and about 540 (0.36%) showed an effect of 50% or more. For the sample, strong results were picked, then their nearest neighbours and some compounds at random.

This test relates to Plasmodium falciparum. The test can be described thus: Primary screen in NF54 nanoGlo assay, in single point, at 2uM, 72h; a lower Z score goes with more inhibition. The settings on record: timepoint 72 hour. The test is classed as functional, Erythrocyte.
A word on the % Inhibition: it is the relative decrease from the control value, in per cent. Consider `CN1CCC(N(Cc2ccccc2)C(=O)c2cc3cnccc3[nH]2)CC1`, for which the “% Inhibition” value worked out at 52% and the Z score is on record as -7.83.
On the same counts, the results for `O=C(NCC1CC1)c1cc2c(OCc3ccc(Cl)cc3)cccc2[nH]1` are 51% and -9.
Turning to `O=C(NC1CNCCC1O)c1cc2c(Cl)cccc2[nH]1` (stereo not drawn), the “% Inhibition” value is -3% and the Z score was found to be 0.71.
`Cc1cc(N2CCC(N(C)Cc3nc4ccc(F)cc4[nH]3)CC2)ncn1`: the “% Inhibition” value was -13% and the Z score was 2.24.
As for `CCOc1ccc2nc(CN(CC)CC3CCN(C4CCN(C)CC4)CC3)ccc2c1`, the “% Inhibition” value came out at 80% and the Z score is given as -13.89.
As for `Cn1cc(CC(=O)N2CC3CN(Cc4ccns4)CC3(CO)C2)c2ccccc21` (stereo not drawn), the “% Inhibition” value was -3% and the Z score came out at 0.46.
For the compound `c1ccc(CCC23CN(Cc4ccccn4)CC2CN(Cc2ccns2)C3)cc1` (stereo not drawn), the “% Inhibition” value was 86% and the Z score is reported as -17.09.
The corresponding values for `C[C@@H](c1cc2ccccc2o1)N(C)CCC(=O)N1CCN(c2ccc(F)cc2)CC1` are -2% and 0.48.
The corresponding values for `O=C1CN(C(=O)c2ccnc3ccccc23)CCN1Cc1ccccc1F` are 68% and -13.41.
The corresponding values for `O=C(c1ccnc2ccccc12)N1CCN(C2CCOCC2)CC1` are -6% and 0.98.
For the compound `CN(CC(=O)N[C@H]1CCCN(c2cnccn2)C1)C1CCNCC1`, the “% Inhibition” value is reported as -7% and the Z score worked out at 1.05.
As for `Cc1noc(-c2ccnc(NC[C@@H](c3ccccn3)N3CCOCC3)c2)n1`, the “% Inhibition” value is on record as 95% and the Z score was -18.79.
As to `Cc1noc(-c2ccnc(NC[C@H]3CCN(CC(F)(F)F)C3)c2)n1`, the “% Inhibition” value is 2% and the Z score is on record as -0.25.
As for `Cc1noc(-c2ccnc(NCCc3coc(-c4ccccc4)n3)c2)n1`, the “% Inhibition” value stood at 0% and the Z score is reported as -0.05.
As to `CC(C)N1CCN(c2cccc(Nc3ncccn3)c2)CC1`, the “% Inhibition” value is 5% and the Z score is recorded as -1.03.
As to `Cc1cccc(Nc2ccnc(Nc3ccc(N4CCN(C)CC4)cc3)n2)c1`, the “% Inhibition” value worked out at 89% and the Z score is -13.46.
For the compound `c1cc(Nc2ccnc(C3CC3)n2)cc(N2CCCCCC2)c1`, the “% Inhibition” value was -1% and the Z score amounted to 0.19.
For the compound `Cc1cnccc1NCCNCc1cccc(OCCCCN2CCOCC2)c1`, the “% Inhibition” value is recorded as 95% and the Z score is recorded as -20.36.
Regarding `Cc1cnccc1NCCNc1ncc(F)c(N2CCCC2)n1`, the “% Inhibition” value is on record as 25% and the Z score is listed as -3.87.
The corresponding values for `Cc1cnccc1NCCNCc1cnc(N2CCCCC2)nc1` are 57% and -12.25.
On the same counts, the results for `CCN(CCN1CCCCCC1)C(=O)NCCNc1ccncc1C` are -11% and 2.32.
Regarding `CN(CCCNc1nccc2ncncc12)CC(F)(F)F`, the “% Inhibition” value is on record as -2% and the Z score turned out to be 0.32.
The corresponding values for `Cc1ccccc1-c1cccc(N2CCC(NCC3CCNCC3)CC2)c1` are 98% and -19.56.
On to `Cc1cccc(-c2cccc(N3CCC(NCc4cc(C)[nH]n4)CC3)c2)c1`, for which the “% Inhibition” value is -7% and the Z score was 1.27.
On the same counts, the results for `Cc1cccc(-c2cccc(N3CCC(NC[C@H]4CCC(=O)N4)CC3)c2)c1` are 1% and -0.25.
For `Cc1cccc2c(NCCCCN3CCN(CCO)CC3)ncnc12`, the “% Inhibition” value is listed as -12% and the Z score amounted to 1.79.
The corresponding values for `CCc1ccc2ncnc(NCCCN3CCN(CCO)CC3)c2c1` are 65% and -12.99.
Consider `NC(=O)C1CCN(CCCNc2ncnc3ccccc23)CC1`, for which the “% Inhibition” value is 14% and the Z score is on record as -2.8.
Take `Cc1ccc(-c2cccc3c(C(=O)NCCCN4CCC(N5CCCCC5)CC4)cc(C)nc23)cc1`: the “% Inhibition” value came to 98% and the Z score is -16.9.
As for `Cc1cc(O)c2cccc(-c3cccc(C(=O)NCCCN4CCCC4)c3)c2n1`, the “% Inhibition” value is -1% and the Z score worked out at 0.22.
On the same counts, the results for `Cc1cnccc1NCCNC1CCN(C(=O)[C@@H]2CCCO2)CC1` are -9% and 1.97.
Consider `Cn1cncc1[C@@H]1CNC[C@H]1CNC(=O)c1ccccc1NC1CCCCC1`, for which the “% Inhibition” value was determined as 75% and the Z score is listed as -14.83.
With `COC(CN(Cc1nc(N)nc(Nc2ccc(C)cc2)n1)Cc1nc(N)nc(Nc2ccc(C)cc2)n1)OC`, the “% Inhibition” value was determined as 85% and the Z score is on record as -18.33.
The corresponding values for `CCOc1cc(C(=O)NC2CCN(CC3CCCC3)CC2)cc(-c2ccccc2)c1OC` are 71% and -12.46.
With `CN(C)CCn1ncc(C(=O)NC2CCN(CC3CCCC3)CC2)c1-c1ccccc1`, the “% Inhibition” value came out at 0% and the Z score turned out to be 0.06.
`Cc1ccc2nc(NC[C@H]3CCN(C4CC4)C3)cc(C)c2c1`: the “% Inhibition” value worked out at 55% and the Z score is on record as -8.34.
On the same counts, the results for `Cc1ccc2cc(CNC[C@H]3CCN(C4CC4)C3)ccc2n1` are 0% and 0.09.
On the same counts, the results for `CCc1ccc2nc(NC[C@H]3CCCN3C)cc(C)c2c1` are -2% and 0.32.
Turning to `COc1ccnc(NCCCc2nc(-c3ccncc3)cs2)n1`, the “% Inhibition” value worked out at 69% and the Z score is -13.68.
Turning to `Nc1nnc(CCCNc2nccc(-c3ccncc3)n2)s1`, the “% Inhibition” value was -9% and the Z score turned out to be 1.91.
On to `Clc1cc(Nc2c3ccccc3nc3ccccc23)ccc1Oc1ccc2ccccc2c1Cl`, for which the “% Inhibition” value is given as -10% and the Z score was found to be 1.68.
On the same counts, the results for `c1ccc2c(Nc3ccc4[nH]cnc4c3)c3ccccc3nc2c1` are 98% and -19.44.
On the same counts, the results for `Oc1ccc(OC(F)(F)F)cc1-c1ccc2nccn2n1` are 86% and -17.13.
Consider `CC(C)Nc1cc(-c2cc(OC(F)(F)F)ccc2O)ncn1`, for which the “% Inhibition” value was 1% and the Z score was -0.31.
Take `c1cc(-c2noc(C34CCCN(CCC3)C4)n2)cc(-n2ccnc2)c1`: the “% Inhibition” value amounted to 9% and the Z score was -1.87.
On the same counts, the results for `c1ccc(CNc2ccc(-c3noc(C45CCCN(CCC4)C5)n3)cn2)cc1` are 81% and -17.51.
In the case of `c1ccc(-c2nc3c(c(NCCNc4ncccn4)n2)CCC3)nc1`, the “% Inhibition” value worked out at 41% and the Z score is given as -7.15.
On to `Cc1cc(F)ccc1CNc1ccc(N2CCN(C)CC2)nc1`, for which the “% Inhibition” value is reported as 3% and the Z score is given as -0.45.
Regarding `Cc1c(CN2CCC(O)(Cn3ccnc3)CC2)[nH]c2c(Cl)cccc12`, the “% Inhibition” value is 95% and the Z score is -16.38.
On the same counts, the results for `OC1(Cn2ccnc2)CCN(Cc2ccnc3ccccc23)CC1` are -5% and 0.98.
On the same counts, the results for `CCn1cc(-c2cccc(C(=O)N[C@@H](C)CN3CCc4ccccc4C3)c2)cn1` are 53% and -10.47.
For `CNC(=O)c1ccc(C(=O)Nc2nc(C3(C)CC3)ns2)cn1`, the “% Inhibition” value turned out to be 23% and the Z score is given as -4.92.
On the same counts, the results for `Cc1cc(C)c(C)c(S(=O)(=O)NC2COCC2Cc2ccncc2)c1C` (stereo not drawn) are 0% and -0.02.
On the same counts, the results for `CCCC(=O)NC1COCC1Cc1ccncc1` (stereo not drawn) are 82% and -16.24.
On the same counts, the results for `COCCC(=O)NC1COCC1Cc1ccnc2ccccc12` (stereo not drawn) are 1% and -0.24.
`Cc1nc(N2CCN(CC(=O)NC3CCCCC3)CC2)c2cc[nH]c2n1`: the “% Inhibition” value is -11% and the Z score is given as 2.32.
On the same counts, the results for `CNc1nc(N2CCN(CC(=O)NC3CCCCC3)CC2)nc2ccccc12` are 80% and -14.07.
The corresponding values for `CCN1CCC[C@@H]1CN(CCN(C)C)C(=O)c1ccc(-c2cncnc2)cc1F` are 2% and -0.24.
On the same counts, the results for `Fc1ccc(N2CCC(N[C@@H]3COC4(CCNCC4)C3)CC2)cc1F` are 23% and -4.05.
As for `N[C@H]1CC[C@@H](NC2CCN(c3ccc(F)c(F)c3)CC2)CC1`, the “% Inhibition” value worked out at 53% and the Z score is -9.21.
For the compound `CCc1ccc(Nc2nc(C(=O)NCCc3c[nH]cn3)nc3ccccc23)cc1`, the “% Inhibition” value was determined as 7% and the Z score is given as -1.15.
On the same counts, the results for `COc1ccc(-c2cncc(C(=O)NCC3CCN(CCN(C)C)CC3)c2)cc1` are 94% and -16.22.
On to `COCCN1CCC(CN(C)C(=O)c2ccc(-c3cncc(N)c3)cc2)CC1`, for which the “% Inhibition” value came to 2% and the Z score is reported as -0.4.
On to `Cc1cc(O)c(Cl)cc1-c1cccc2c(N)ccnc12`, for which the “% Inhibition” value was determined as 82% and the Z score is -14.53.
On the same counts, the results for `Cc1cc(O)c(Cl)cc1-c1ncnc2[nH]ccc12` are 1% and -0.29.
For the compound `Cc1cc(O)c(Cl)cc1-c1ccc2nccc(N)c2c1`, the “% Inhibition” value was determined as 91% and the Z score was -15.94.
On the same counts, the results for `Cc1cc(O)c(Cl)cc1-c1ccc2ncnc(N)c2c1` are -5% and 0.82.
Consider `Cn1ccc2c(-c3cccc4c(N)ccnc34)ccnc21`, for which the “% Inhibition” value stood at 6% and the Z score is -1.24.
The corresponding values for `O[C@@H](CNCc1cc2cc(Cl)c(Cl)cc2[nH]1)c1ccc(F)cc1` are 76% and -13.27.
The corresponding values for `OC[C@H](CNCc1cc2ccc(F)cc2[nH]1)c1ccccc1Cl` are 41% and -6.28.
On the same counts, the results for `CC(CNc1nc(NCC(C)N2CCOCC2)c2cc(Cl)ccc2n1)N1CCOCC1` (stereo not drawn) are 78% and -13.62.
As to `CCN1CCN(CCOc2ccccc2CN(C)Cc2cccc3cnccc23)CC1`, the “% Inhibition” value is 7% and the Z score is -1.54.
`CN1CCN(CCOc2ccccc2CN(C)Cc2cc3cc(F)ccc3[nH]2)CC1`: the “% Inhibition” value amounted to 73% and the Z score was -14.51.
On the same counts, the results for `c1ccc(-c2ccnc(C3CCN(CC45CNCC4C5)CC3)n2)cc1` (stereo not drawn) are 89% and -13.57.
On the same counts, the results for `COc1ccc(-c2ccnc(C3CCN(c4ccnc(C#N)n4)CC3)n2)cc1` are -1% and 0.14.
On the same counts, the results for `c1cc(N2CCOCC2)nc(C2CCN(CC34CNCC3C4)CC2)n1` (stereo not drawn) are -8% and 1.26.
For `C[C@H]1CN(C2CCOCC2)CCN1C(=O)NCc1cccc(-c2cccnc2)c1`, the “% Inhibition” value is listed as -1% and the Z score was determined as 0.29.
On the same counts, the results for `O=C(NCc1cccc(-c2cccnc2)c1)N[C@H]1CCN(C2CCCCC2)C1` are 51% and -7.77.
Consider `CC(C)c1ccc(-c2nc(CN3CCCCC3)cc(CN3CCCCC3)c2O)cc1`, for which the “% Inhibition” value stood at 90% and the Z score was -15.77.
`Cc1ccc(Nc2ncc(-c3ccc(Cl)c(OC(F)(F)F)c3)cn2)cc1`: the “% Inhibition” value is on record as -5% and the Z score is recorded as 1.
As to `CN1CCCN(Cc2ccc(CNCc3cccc(O)c3)cc2)CC1`, the “% Inhibition” value turned out to be 17% and the Z score is recorded as -3.36.
Consider `CCN1CCN(c2ccc(CNCc3cccc(O)c3)cc2F)CC1`, for which the “% Inhibition” value was found to be 90% and the Z score is recorded as -19.29.
On the same counts, the results for `Cc1nc2ccccc2c(O)c1CC[C@H](C)NC1CCNCC1` are -3% and 0.51.
Turning to `CCCCN(C)C[C@@H](C)NC(=O)CCCN1CCN(c2ccccc2)CC1`, the “% Inhibition” value was -5% and the Z score came to 1.09.
